# Screens: PubChem, National Center for Advancing Translational Sciences (NCATS)
# The sample as a whole holds a higher share of hits than the screen did.
# Pf Dd2 growth: inhibitors of Plasmodium falciparum Dd2 growth. Potency, µM (titrated, usually from 28.9 µM), without a hit: at the top dose activity, negative = inhibition, usual class: inhibitors. 120,000 compounds, 4.3% hits. P. falciparum Dd2 growth, SYBR Green, 72 h; active = well fitted inhibition curve with a large enough effect;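 also: plate controls were DMSO vehicle for no effect and reference drug for full effect; nearly all actives have a fitted effect of over 65% in size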
#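 Readout: SYBR Green fluorescence, 485 nm excitation, 535 nm emission, after ~16 h lysis at 37C. Before that, Dd2-infected red cells (2.5% hematocrit) grew 72 h with compound, 29 uM top final concentration.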
# An asterisk follows results filed as active; i = inactive; [ ] = another dose, or the depositor's remark. Potency is read from the fitted curve at half-maximal effect.
SMILES,Pf Dd2 growth
Cc1n[nH]c(C)c1CNC(=O)C1CCN(C(=O)c2ncn3c2COC(c2ccc(F)cc2)C3)CC1 (configuration not stated),i
O=C(c1nnc(COc2cc(F)cc(F)c2)n1-c1ccccc1)N1CCC[C@@H]1c1nc2ccccc2[nH]1,i
CS(=O)(=O)N1CCC(OC2CCN(C(=O)C3CCOC3)CC2)CC1 (configuration not stated),46.8%
COc1cccc2c1OCC(C(=O)NCCc1ncccc1C)C2 (configuration not stated),-9.6%
Cc1cc2nc(CO[C@H]3CN(Cc4ccc(C(=O)O)cc4)C[C@H]3F)[nH]c2cc1C,i
COc1ccc(CNC(=O)c2cnc(N3CCOCC3)c3ccccc23)cc1,7.5%
CCn1cc2nc(SCc3cc(C)ccc3C)n(Cc3ccc(C)cc3)c(=O)c2n1,10µM*
COc1ccc(C(=O)N2CCC3(CC2)C(=O)Nc2ccccc23)cc1,51.6%
CC(=O)c1ccc(NC(=O)c2cnc(N3CCCC3)nc2C)cc1,19.8%
Cn1ccnc1C(=O)NCC1CCCCC(=O)N1 (configuration not stated),i
Cc1ccc(N2CCN(S(=O)(=O)c3ccc4[nH]c5c(c4c3)CCCCC5)CC2)c(C)c1,-13.7%
COc1cccc(CN2CCCC3(C2)NC(=O)c2ccccc2O3)c1 (configuration not stated),15.8µM*
Cc1ccc(C(=O)NCCn2ccn3nc(-c4cc(C)ccc4C)cc3c2=O)cc1,i
COc1ccc(C2Cn3nnc(-c4nc(C(C)C)no4)c3CO2)cc1 (configuration not stated),i
NC(=O)C1(C(=O)N2CCC3(CCCN(CCCc4ccccc4)C3=O)C2)CC1 (configuration not stated),3.0%
Cc1ncc(CO)c2c1Oc1nc(-c3ccccc3F)nc(SCC(=O)N3CCCCC3)c1C2,-8.5%
O=C(OCC1CCCO1)c1ccc2c(c1)N(Cc1ccc(F)cc1)C(=O)c1ccccc1S2(=O)=O (configuration not stated),-6.2%
Cc1nc2c(C(=O)NCCc3ccc(Cl)cc3)c[nH]n2c(=O)c1Cc1ccccc1F,29.6%
COc1ccc(S(=O)(=O)N(CC(=O)NCCSc2ccc(C)cc2)c2ccc(C)cc2)cc1,-3.1%
COCCN1C(=O)[C@H]2CN(Cc3ccc(OC)cc3OC)C[C@H]2C1=O,i
COc1cc2c(cc1OC)CN(C1CCCN(Cc3c(O)cccc3OC)C1)CC2 (configuration not stated),10µM*
O=C(NC1CCCCCC1)c1ccc2nccn2c1,-7.0%[44.1 µM]
CN1CCCC2(C1)CN(C)c1ccc(C(=O)Nc3ccc(F)cc3)cc12 (configuration not stated),i
CCc1ccc(CNC(=O)C2CCCN(c3nnc(C)c4c(C)n(-c5ccccc5)nc34)C2)cc1 (configuration not stated),-29.0%
Cc1ccc(-n2nc3ccc(NC(=O)c4oc5ccccc5c4C)cc3n2)cc1,-6.2%
SMILES,Pf Dd2 growth
Cc1ccc(S(=O)(=O)N2CCC(OC3CCN(Cc4ccccc4)CC3)CC2)cc1C,0.891µM*
COc1ccc(Cl)cc1-n1nnc(-c2nc(-c3ccc4c(c3)OCO4)no2)c1C,-2.0%
COc1ccccc1Nc1ncc2c(n1)CN(C(=O)c1cccc(O)c1)CCN2,-3.7%[44.1 µM]
CCCCCn1c(=O)[nH]c2cc(C(=O)N3CCN(c4cccc(Cl)c4)CC3)ccc2c1=O,-11.6%
Cc1ncc(CO)c2c1Oc1nc(-c3ccc(Cl)cc3)nc(SCC(=O)N3CCCCC3)c1C2,3.16µM*
COCC(=O)N(C1CCOCC1)C1CCN(C(=O)Cc2cccc(OC)c2)CC1,13.7%
Cc1ccc(-n2c(=O)c3cccnc3n2CC(=O)Nc2cc(C)cc(C)c2)cc1,-11.2%
COc1cccc(-c2cc(-c3c(C)noc3C)c3cncn3c2)c1,5.62µM*
COCCNC(=O)CCCN1C(=O)COc2ccc(C(=O)COc3c(C)ccc(C)c3C)cc21,10µM*
CCCNC(=O)NC[C@@H]1C=C(C)[C@H](Cc2nc3ccccc3[nH]2)C[C@H]1C(C)C,i
O=C(Nc1ccc(OC(F)(F)F)cc1)C1CCCN(S(=O)(=O)c2cccc3nonc23)C1 (configuration not stated),50.3%
O=C(c1ccc(OC2CCN(C(=O)c3ccoc3)CC2)nc1)N1CCOCC1,24.6%
O=C(Nc1ccc2nc3n(c(=O)c2c1)CCCCC3)C(=O)Nc1ccccc1F,-19.8%
CN(C)CCNC(=O)c1nc2nc(-c3ccccc3)c(-c3ccc(Cl)cc3)cc2n1C,5.01µM*
C[C@]1(CO)[C@H]2Cc3sc(NC(=O)c4ccco4)nc3[C@@H](CC(=O)NCc3cccnc3)[C@]2(C)CC[C@H]1O,7.08µM*
Cc1cc(C)c(S(=O)(=O)N2CCn3c(nn(CC4CC4)c3=O)C2)cc1C,i
CCSc1nc(-c2ccccc2F)nc2c1Cc1c(CO)cnc(C)c1O2,9.7%
CCn1c(CO)nnc1C1CC(NC(=O)CCCc2ccc(F)cc2)C1 (configuration not stated),-6.8%
COCCN1Cc2ccc(Nc3ccc(OC)cc3)nc2C(C)(C(=O)NC(C)C)C1 (configuration not stated),12.6µM*
CCNC(=O)c1cccc2c1CCN2C(=O)Nc1ccc(C)cc1,i
Cc1cc(C)c(NC(=O)C2CCN(S(=O)(=O)c3c(C)noc3/C=C/c3ccccc3F)CC2)c(C)c1,i
COC(=O)c1ccccc1NC(=O)Cn1cccc1-c1nc(-c2ccc(OC)c(F)c2)no1,16.1%
COC(=O)[C@@H]1Cc2ncn(Cc3ccccc3)c2CN1S(=O)(=O)c1cccc(C(F)(F)F)c1,i
COc1ccc(CN2C[C@@H]3C(=O)N(Cc4ccc5c(c4)OCO5)C(=O)[C@@H]3C2)c(OC)c1,i
COc1ccc(C(CC(=O)NCc2ccccc2)c2c[nH]c3ccccc23)cc1OC (configuration not stated),-7.0%
SMILES,Pf Dd2 growth
CCCCNC(=O)c1nn(C)c2c1CSc1ccccc1-2,16.7%
CCN(CC)C(=O)[C@@H]1C[C@H](NC(=O)c2cc(C)no2)CN1Cc1ccco1,-2.9%
Cc1nn(CC(=O)NC(C)Cc2cnccn2)c(=O)n1CCc1ccccc1 (configuration not stated),-19.9%
NC(=O)[C@@H]1C[C@H](Oc2cccnc2)CN1C(=O)c1cccs1,-13.9%
O=C(NCC1CCCCC1)c1ccc(N2CC3CC(C2)[C@H]2CCCC(=O)N2C3)nc1 (some centres not stated),-22.3%
COC(=O)c1ccc([C@@H]2Nc3c(OC)ccc(C)c3[C@@H]3C=CC[C@@H]32)cc1,3.16µM*
O=C(Cc1ccccc1)N1CCC(Cc2nc(-c3cccnc3)n[nH]2)C1 (configuration not stated),i
CCN(CC)C(=O)C1CCCN(C(=O)CCC2(Cc3cccc4ccccc34)CCC(=O)N2)C1 (configuration not stated),-13.7%
COc1ccc(NC(=O)Cn2c(=O)n(Cc3nc(C)no3)c(=O)c3cc4c(cc32)OCO4)cc1,-23.9%
CC(=O)NCC(=O)N1Cc2ccccc2CC2(CCN(C)C2)C1 (configuration not stated),5.7%
COc1ccc(F)c(CN2CCCN3CCC[C@H]3C2)c1Cl,12.6µM*
Cc1ccc(-c2nc(-c3cccs3)c(-c3cccs3)[nH]2)cc1,-19.0%
CCCCNC(=O)CSc1nc2cc3c(cc2c(=O)n1Cc1ccc(C(=O)NCCc2ccc(OC)c(OC)c2)cc1)OCO3,17.2%
CC(=O)N[C@@H]1CN(Cc2cccc(Br)c2)C[C@H]1CO,i
O=c1c2ccccc2nc(/C=C/c2cccc3ccccc23)n1-c1ccc(F)cc1F,34.9%
